We go through 14 molecules from PubChem BioAssay.

Assay [1] is described as follows: inhibitors of TNFa-induced NFkB p65 translocation, primary screen, imaging, HUVEC, MLSMR starter and 10KST1 sets (AID 438;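 active means inhibition above 20% together with a positive visual image hit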;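 further: compound added about 3h40 before a 20 min TNFalpha stimulation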;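 on inhibition: signal is the nuclear over cytoplasmic p65 intensity ratio per well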). As to conditions: HUVEC TNFa-induced p65 nuclear translocation; cell count: measured here: nuclei count (cytotoxicity indicator), at 2.08 µM; inhibition: at 2 µM, stronger effect = higher value, 0% TNFa-plus-vehicle, 100% no-TNFa wells.
Assay [2] can be described thus: inhibitors of mutant huntingtin aggregation, primary screen, imaging, exon1htt(103Q)mCFP cells, high-content imaging (AID 483;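 active means visual image review flags a hit and inhibition of aggregation exceeds 20%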;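 further: compound exposure lasted 3 days before fixation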;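 on nuclei count: percent of the per-plate median nuclei count of sample wells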). As to conditions: exon1htt(103Q)mCFP cell line, aggregate imaging, at 2 µM; inhibition of aggregation: stronger effect = higher value; nuclei count: measured here: cell count, toxicity.
The nature of assay [3]: inhibitors of E-selectin induction by TNFa, primary screen, imaging, HUVEC, immunofluorescence, MLSMR starter and 10KST1 sets (AID 487;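 active means visually confirmed hit in the image check and inhibition above 20%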;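 on inhibition: signal is fraction of cell area covered by stained E-selectin grains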;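 on nuclei count: 100% = median nuclei count of all wells on the same plate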). As to conditions: HUVEC TNFalpha-induced E-selectin immunofluorescence imaging, at 2 µM; inhibition: stronger effect = higher value; nuclei count: measured here: cell number, toxicity.
Assay [4] deals with Voltage-gated potassium channel subunit beta-2 (Rattus norvegicus) (UniProt P62483). As to the kind of experiment: KvBeta enzyme negative modulators, primary screen, biochemical, NADPH fluorescence (AID 622).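 Further: slope of raw intensity against log time taken from 70 to 1610 s.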 The note with it: recombinant KvBeta, 4-cyanobenzaldehyde reduction, at 10 µM, stronger effect = higher value.
Assay [5] has the same target. The experiment in a line: KvBeta positive modulators, primary screen, biochemical, NADPH fluorescence (AID 623;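 active means NADPH fluorescence slope more negative than the mean of all samples by about 3 SD, 99.7% confidence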;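 further: fluorescence intensity change per second fitted from 20 to 320 s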). As to conditions: Recombinant KvBeta, NADPH fluorescence decrease slope, 10 min; at 10 µM; stronger effect = lower value.
Assay [6] concerns the target Alpha-2C adrenergic receptor (Homo sapiens) (UniProt P18825). As to the kind of experiment: modulators of alpha2C/GIRK thallium flux, primary screen, cell-based, HEK293 alpha2C/GIRK1/2 (AID 624;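 active means fluorescence slope after compound addition differing from the mean of all screened samples at 99.7% confidence, in either direction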;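 further: slope of fluorescence ratio to pre-addition baseline per second over 15 to 24 s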). The note with it: thallium flux BTC fluorescence, at 10 µM, actives lie on both sides.
Assay [7] can be described thus: inhibitors of Sendai virus-induced IRF3 signaling, primary screen, TLR/RLR signaling modifier project, cell-based, Sendai virus stimulus, luciferase, 10K MLSCN set (AID 602276;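 active means inhibition at or above 50% at 10 µM; inactive means inhibition below 50%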;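 further: firefly luciferase from ISG56 promoter only with Renilla not read in this screen; 0% = Sendai virus plus DMSO and 100% = medium plus DMSO without virus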). The note with it: HEK293 RL24 IRF3 luciferase reporter, at 10 µM, stronger effect = higher value. (In a reporter assay the amount or activity of a reporter protein is the signal.)
A short description of assay [8]: inhibitors of poly I:C-induced TLR3 signaling, primary screen, cell-based, poly I:C stimulus, luciferase, 10K MLSCN set (AID 602277;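 active means inhibition of the reporter signal at or above 50%; inactive means inhibition below 50%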). As to conditions: HEK293-TLR3 RL24 IRF3 luciferase reporter, at 10 µM, stronger effect = higher value.

The structures appear in SMILES notation. Activity calls are given as the source filed them.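 How the source made its calls, unless noted: active means fluorescence slope higher than the sample average by over 3 SD (cut at about -0.22 in these data, passing the limit was not always enough); inactive means the rest.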

Chain of Alpha-2C adrenergic receptor (Homo sapiens) (P18825 whole entry, looked up): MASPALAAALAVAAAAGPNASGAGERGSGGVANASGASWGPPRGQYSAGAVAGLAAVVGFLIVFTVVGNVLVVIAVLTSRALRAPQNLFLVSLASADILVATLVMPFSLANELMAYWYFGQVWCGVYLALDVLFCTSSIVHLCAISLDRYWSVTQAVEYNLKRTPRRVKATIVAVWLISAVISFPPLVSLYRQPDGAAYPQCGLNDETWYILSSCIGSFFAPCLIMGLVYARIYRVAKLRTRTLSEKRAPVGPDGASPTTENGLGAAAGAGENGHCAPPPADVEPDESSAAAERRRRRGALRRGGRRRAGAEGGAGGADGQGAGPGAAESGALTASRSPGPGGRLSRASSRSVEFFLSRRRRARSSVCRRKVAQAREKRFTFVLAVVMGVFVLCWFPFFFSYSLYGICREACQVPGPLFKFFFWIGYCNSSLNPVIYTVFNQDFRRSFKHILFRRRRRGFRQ
Chain of Voltage-gated potassium channel subunit beta-2 (Rattus norvegicus) (P62483 whole entry, looked up): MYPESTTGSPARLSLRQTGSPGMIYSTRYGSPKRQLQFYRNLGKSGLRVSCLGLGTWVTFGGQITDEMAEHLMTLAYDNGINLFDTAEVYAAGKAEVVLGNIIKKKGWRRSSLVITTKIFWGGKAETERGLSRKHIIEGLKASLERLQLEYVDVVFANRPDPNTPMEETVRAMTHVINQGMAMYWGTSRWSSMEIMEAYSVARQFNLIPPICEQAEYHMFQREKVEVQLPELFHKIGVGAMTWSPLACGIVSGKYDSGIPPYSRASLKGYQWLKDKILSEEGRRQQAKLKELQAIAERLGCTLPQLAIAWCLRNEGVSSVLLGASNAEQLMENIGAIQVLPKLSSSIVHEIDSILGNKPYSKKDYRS

The term inhibition denotes the drop in the measured response relative to a control, in per cent. Consider `c1ccc(CNc2ncnc3ccccc23)cc1`, for which the cell count in assay [1] came out at 537. The inhibition in assay [1] was -12.4% (inactive); in assay [3], -32.1% (inactive); in assay [7] it was -14.3% (inactive); in assay [8], -78% (inactive). Further, the inhibition of aggregation in assay [2] was -8.7% (inactive). In addition, the nuclei count in assay [2] amounted to 70.8%; in assay [3], 107%. For the same molecule, in assay [4], the fluorescence slope was -0.408 (inactive). In addition, the NADPH fluorescence slope in assay [5] is -4.8e-05 (inactive). Besides, the slope in assay [6] is 0.00588 (inactive).
Consider `O=C(c1ccco1)N1CCN(CC2CC3C=CC2C3)CC1` (centres undefined), for which the cell count in assay [1] was 269. In addition, the inhibition was -10.4% (inactive) in assay [1], -30.7% (inactive) in assay [3], -7.24% (inactive) in assay [7] and -20% (inactive) in assay [8]. Besides, in assay [2], the inhibition of aggregation was -30.9% (inactive). The nuclei count in assay [2] worked out at 7.7%; in assay [3], 106%. Besides, in assay [4], the fluorescence slope was -0.509 (inactive). The NADPH fluorescence slope in assay [5] is 2.8e-05 (inactive). In addition, the slope in assay [6] was 0.00614 (inactive).
For `COc1ccc2[nH]c(C)c(CCN3C(=O)OC(C)(C)C3(C)O)c2c1` (centres undefined), in assay [1], the cell count came to 754. Besides, the inhibition in assay [1] was -4% (inactive); in assay [3], -2.5% (inactive); in assay [7] it was 6.33% (inactive); in assay [8], 23.6% (inactive). Besides, the inhibition of aggregation in assay [2] is -15.3% (inactive). Further, the nuclei count in assay [2] stood at 97.3%; in assay [3], 111%. Besides, the fluorescence slope in assay [4] was -0.561 (inactive). For the same molecule, the NADPH fluorescence slope in assay [5] was -4.3e-05 (inactive). In assay [6], the slope was 0.00701 (inactive).
For the molecule `COc1ccc2nc3oc(C(=O)NC4CCN(Cc5ccccc5)CC4)cc3cc2c1`, in assay [1], the cell count came to 237. Moreover, the inhibition in assay [1] is -1.3% (inactive); in assay [3], -9.9% (inactive); in assay [7] it was -32.2% (inactive); in assay [8], -53.8% (inactive). In assay [2], the inhibition of aggregation was -19% (inactive). The nuclei count in assay [2] was 107%; in assay [3], 110%. In assay [4], the fluorescence slope was -0.122 (active). The NADPH fluorescence slope in assay [5] was -8.2e-06 (inactive). Further, the slope in assay [6] was 0.00404 (inactive).
As to `COC(=O)c1ccccc1NC(=O)C1CC(=O)N(c2ccc(F)cc2)C1` (centres undefined), the cell count in assay [1] worked out at 321. In addition, the inhibition in assay [1] is 6.5% (inactive); in assay [3] it was -16.8% (inactive); in assay [7], 14.7% (inactive); in assay [8], 5.83% (inactive). Further, in assay [2], the inhibition of aggregation is -18.4% (inactive). Besides, the nuclei count in assay [2] was 115%; in assay [3] it was 134%. Also, the fluorescence slope in assay [4] is -0.604 (inactive). Further, the NADPH fluorescence slope in assay [5] was -3.1e-05 (inactive). Besides, the slope in assay [6] was 0.00375 (inactive).
Consider `CCOCCn1c(CN2CCN(CC)CC2)nc2c1c(=O)n(C)c(=O)n2C`, for which the cell count in assay [1] came to 638. In addition, the inhibition in assay [1] is 2.9% (inactive); in assay [3], -15.7% (inactive); in assay [7], 4.19% (inactive); in assay [8], 33.7% (inactive). Moreover, the inhibition of aggregation in assay [2] is 12.8% (inactive). For the same molecule, the nuclei count is 92.7% in assay [2] and 110% in assay [3]. Besides, the fluorescence slope in assay [4] is -0.568 (inactive). Further, the NADPH fluorescence slope in assay [5] is -2.7e-05 (inactive). In addition, the slope in assay [6] is 0.0075 (inactive).
`O=C(CN(Cc1ccco1)C(=O)CNS(=O)(=O)c1ccc(F)cc1)NCCc1ccccc1`: in assay [1], the cell count amounted to 520. Also, the inhibition is -2.1% (inactive) in assay [1], -38.5% (inactive) in assay [3], -0.0533% (inactive) in assay [7] and 19.8% (inactive) in assay [8]. The inhibition of aggregation in assay [2] is -2.1% (inactive). For the same molecule, the nuclei count in assay [2] came to 92.1%; in assay [3] it was 112%. Also, the fluorescence slope in assay [4] is -0.481 (inactive). Besides, the NADPH fluorescence slope in assay [5] was -2.9e-05 (inactive). Moreover, the slope in assay [6] was 0.00696 (inactive).
On to `CCOC(=O)c1ccc(N2C(=O)CC(N3CCN(C/C=C/c4ccccc4)CC3)C2=O)cc1` (centres undefined), for which the cell count in assay [1] came out at 375. The inhibition in assay [1] was -4.9% (inactive); in assay [3], -52.6% (inactive); in assay [7] it was 9.04% (inactive); in assay [8], 16.7% (inactive). For the same molecule, the inhibition of aggregation in assay [2] was -10.3% (inactive). Also, the nuclei count amounted to 103% in assay [2] and 125% in assay [3]. The fluorescence slope in assay [4] was -0.39 (inactive). For the same molecule, in assay [5], the NADPH fluorescence slope was 1.2e-05 (inactive). Moreover, the slope in assay [6] is 0.008 (inactive).
`CN(C)c1cccc2c(S(=O)(=O)Nc3ccccn3)cccc12`: the cell count in assay [1] was 679. Further, the inhibition in assay [1] was 11.1% (inactive); in assay [3] it was 22.1% (inactive); in assay [7], 11.3% (inactive); in assay [8], 19.3% (inactive). Also, the inhibition of aggregation in assay [2] was 11.7% (inactive). Also, the nuclei count in assay [2] is 101%; in assay [3] it was 86.9%. Also, the fluorescence slope in assay [4] was -0.318 (inactive). Besides, the NADPH fluorescence slope in assay [5] was -1.7e-05 (inactive). Moreover, the slope in assay [6] was 0.00542 (inactive).
In the case of `CC(=O)N1CCC(N(C(=O)Nc2ccc(C)c(C)c2)C2CCCC2)CC1`, the cell count in assay [1] turned out to be 644. Moreover, the inhibition in assay [1] was -3.1% (inactive); in assay [3], -61.6% (inactive); in assay [7], 11.1% (inactive); in assay [8] it was 15% (inactive). In addition, in assay [2], the inhibition of aggregation is -11.9% (inactive). In addition, the nuclei count amounted to 52.8% in assay [2] and 106% in assay [3]. In assay [4], the fluorescence slope was -0.258 (inactive). Also, the NADPH fluorescence slope in assay [5] is -1.2e-06 (inactive). For the same molecule, the slope in assay [6] is 0.0055 (inactive).
Consider `CCCCCn1c(CN2CCN(C)CC2)nc2c1c(=O)n(C)c(=O)n2C`, for which the cell count in assay [1] was 521. Further, the inhibition in assay [1] is -1.4% (inactive); in assay [3], 0.3% (inactive); in assay [7], 1.18% (inactive); in assay [8], 43.6% (inactive). For the same molecule, the inhibition of aggregation in assay [2] is -17.1% (inactive). The figures for the nuclei count in assay [2] and in assay [3] were 95.8% and 93.2%, respectively. Besides, the fluorescence slope in assay [4] is -0.571 (inactive). In assay [5], the NADPH fluorescence slope was -3e-06 (inactive). Besides, the slope in assay [6] was 0.00637 (inactive).
Turning to `COC(=O)CCn1nnc(-c2cccs2)n1`, the cell count in assay [1] is 547. In addition, the inhibition in assay [1] is -6.8% (inactive); in assay [3] it was -34.8% (inactive); in assay [7], -2.1% (inactive); in assay [8], -22% (inactive). Moreover, the inhibition of aggregation in assay [2] was 7.6% (inactive). Besides, the figures for the nuclei count in assay [2] and in assay [3] were 110% and 96%, respectively. Moreover, in assay [4], the fluorescence slope is -0.598 (inactive). In addition, the NADPH fluorescence slope in assay [5] was -5.1e-05 (inactive). For the same molecule, the slope in assay [6] is 0.00439 (inactive).
Consider `COc1cc(C(O)c2nc3ccccc3n2C)cc(OC)c1OC` (centres undefined), for which the cell count in assay [1] was 384. In addition, the inhibition in assay [1] was 25.8% (active); in assay [3], -13.7% (inactive); in assay [7], 2.58% (inactive); in assay [8], 18.3% (inactive). In addition, the inhibition of aggregation in assay [2] was 21.2% (inactive). Moreover, the figures for the nuclei count in assay [2] and in assay [3] were 81.3% and 108%, respectively. For the same molecule, the fluorescence slope in assay [4] is -0.453 (inactive). Further, the NADPH fluorescence slope in assay [5] is -2.3e-05 (inactive). Moreover, the slope in assay [6] is 0.00191 (inactive).
Regarding `CCCc1cc(C(=O)Nc2ccc(C(C)=O)cc2)no1`, the cell count in assay [1] was 566. For the same molecule, the inhibition in assay [1] is -4.4% (inactive); in assay [3] it was -58.4% (inactive); in assay [7], 15.4% (inactive); in assay [8], -5.79% (inactive). The inhibition of aggregation in assay [2] was 1.1% (inactive). In addition, the nuclei count worked out at 128% in assay [2] and 110% in assay [3]. In assay [4], the fluorescence slope was -0.559 (inactive). Besides, the NADPH fluorescence slope in assay [5] was 1.4e-06 (inactive). Moreover, the slope in assay [6] is 0.00619 (inactive).
